High-throughput results from PubChem BioAssay.
Rows were chosen to be rich in hits. Some 1.3% of all compounds tested hit in one or more screens of this group.
Calb biofilm kill: kills Candida albicans biofilms; C. albicans biofilm + clotrimazole, Alamar Blue; 0.14% of 85,000 active; inhibition, % at 6 µM; AID 834;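 active means inhibition above 20%; inactive means inhibition below 20%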;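 further: preformed 24 hr biofilms exposed to compound for 48 hr; 0% = biofilm without compound and 100% = blank killed by clotrimazole plus chlorhexidine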
Phagocytosis inh: blocks phagocytosis by macrophages | J774A.1 macrophage IgG-bead phagocytosis, imaging | inhibition, % at 5 µM | 0.07% of 110,000 active;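 active means inhibition above the mean of the plate negative controls plus 5 SD, cut at about 13% in these data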;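 further: phagocytic index as fraction of beads internalized from green versus red external bead signal; plate controls were DMSO negative control for no effect and cytochalasin-D positive control for full effect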
GALR2 antag: GALR2 (human) receptor antagonism | 0.39% of 140,000 active | AID 828 | inhibition, % at 4 µM | GALR2-expressing cells, antagonist mode | O43603; in the data active means inhibition above about 27%;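 further: cells stimulated with galanin 1-16 at roughly its EC80; 0% = agonist challenge control and 100% = basal control without agonist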
Target sequence (O43603 whole entry, looked up): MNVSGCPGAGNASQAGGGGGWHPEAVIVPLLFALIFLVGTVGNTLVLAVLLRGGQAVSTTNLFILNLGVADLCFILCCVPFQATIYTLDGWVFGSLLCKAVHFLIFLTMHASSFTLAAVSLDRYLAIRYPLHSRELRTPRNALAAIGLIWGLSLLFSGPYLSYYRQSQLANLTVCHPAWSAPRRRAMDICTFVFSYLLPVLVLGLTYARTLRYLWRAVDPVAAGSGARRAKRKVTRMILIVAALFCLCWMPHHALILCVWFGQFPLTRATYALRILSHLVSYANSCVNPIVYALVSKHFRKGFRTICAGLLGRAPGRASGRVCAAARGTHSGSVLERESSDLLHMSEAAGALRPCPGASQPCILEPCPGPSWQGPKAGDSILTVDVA
GALR2 agonist: agonists of human galanin receptor 2 (GALR2); 0.48% of 140,000 active; activation, % (test concentration not listed); O43603; GALR2-expressing cells, agonist activation read-out; AID 803; in the data active means activation above about 5%, passing the limit was not always enough;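 further: 0% = vehicle buffer wells and 100% = reference agonist at full effect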
S1P2 antag: blocks the human S1P2 receptor; cell-based S1P2 antagonist assay, inhibition at 5 uM; O95136; 0.21% of 97,000 active; inhibition, % at 5 µM; in the data active means inhibition above about 45%;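 further: CRE beta-lactamase reporter cells expressing human S1P2 stimulated with S1P; 0% = agonist at EC80 alone and 100% = agonist plus reference antagonist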
Target sequence (O95136 whole entry, looked up): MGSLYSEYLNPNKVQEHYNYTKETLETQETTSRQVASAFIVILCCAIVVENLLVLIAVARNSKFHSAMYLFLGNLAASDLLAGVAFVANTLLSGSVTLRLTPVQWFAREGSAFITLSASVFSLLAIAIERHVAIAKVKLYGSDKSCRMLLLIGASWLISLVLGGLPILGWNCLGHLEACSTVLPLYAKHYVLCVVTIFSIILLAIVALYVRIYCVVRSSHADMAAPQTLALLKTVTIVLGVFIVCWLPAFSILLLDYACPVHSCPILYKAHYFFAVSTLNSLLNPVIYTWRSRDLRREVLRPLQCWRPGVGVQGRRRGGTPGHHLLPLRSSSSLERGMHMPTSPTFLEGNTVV
S1P2 ag: agonists of human S1P2 receptor; S1P2-expressing cell line, agonist reporter read-out; O95136; 0.46% of 97,000 active; activation, % at 4.5 µM; in the data active means activation above about 16%;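 further: 0% = vehicle low control and 100% = maximal reference agonist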
The depositor's hits bear a star; x = no result shown.

SMILES | Calb biofilm kill | Phagocytosis inh | GALR2 antag | GALR2 agonist | S1P2 antag | S1P2 ag
CCn1c(/C=C/c2c(C)[nH]c3ccccc23)nc2ccccc2c1=O | x | -12.1 | 7.1 | 7.3* | x | x
O=C(/C=C/c1cccnc1)c1ccc(NC(=O)c2cccc(Br)c2)cc1 | x | -0.5 | -5.2 | -2.0 | 7.8 | -4.0
CCc1cc(=O)oc2cc(OCC(=O)O)c(Cl)cc12 | 5.5 | 1.7 | -5.5 | -1.3 | -6.8 | 20.9*
CCCOc1ccc(C2C(C(=O)OC)=CN(CCOC)C=C2C(=O)OC)cc1 | 7.7 | 1.0 | -12.8 | 6.9* | -17.7 | 16.7*
CCSc1ccc(-c2nn(-c3ccccc3)cc2/C=C(/C#N)C(=O)NCCCOC)cc1 | x | -10.5 | 0.4 | 5.9* | x | x
CCCCC(CC)Cn1c(N)c(C#N)c2nc3ccccc3nc21 (stereo not drawn) | x | 0.1 | -14.7 | 35.1* | -61.3 | 50.2*
Cc1cccc2cc(C(c3nnnn3CC3CCCO3)N3CCc4ccccc4C3)c(=O)[nH]c12 (stereo not drawn) | 6.7 | -1.4 | 1.1 | -1.8 | 6.2 | 127.8*
CCCOc1cc(CC(=O)NCc2ccco2)ccc1OC | 0.0 | 1.0 | -9.2 | 1.4 | 12.7 | 1.9
CCOC(=O)c1c(N)sc(C(O)(C(F)(F)F)C(F)(F)F)c1-c1ccccc1 | 82.2* | -1.4 | -19.9 | 0.7 | -9.4 | 2.3
O=C(O)CNS(=O)(=O)c1ccc(Br)s1 | -0.6 | 0.6 | 8.8 | -1.1 | x | x
Brc1ccc(-c2ccc(/C=N/Nc3nncc(-c4ccccc4)n3)o2)cc1 | x | -1.3 | 2.4 | -1.6 | -7.5 | -2.2
COC(=O)[C@@H](NC(=O)Nc1ccc(OC)cc1)C(C)C | 4.6 | -0.7 | 2.2 | -1.8 | -4.2 | -4.2
N#CC(c1ccc(Cl)cc1)c1ccc2c(C(F)(F)F)cc(C(F)(F)F)nc2n1 (stereo not drawn) | 8.2 | -1.3 | -10.1 | 0.5 | 69.3* | -5.0
Cc1cc(NC(=O)CCS(=O)(=O)c2nc(-c3ccccc3)cc(C(F)(F)F)n2)no1 | -1.7 | -2.1 | x | x | x | x
CCC(=O)N(CCCN(C)C)c1nc(-c2cc(OC)ccc2OC)cs1 | 8.0 | -0.3 | 6.5 | -0.8 | 2.9 | -4.5
Cc1cccc(NC(=O)c2cn(-c3ccccc3)nc2-c2ccccc2)c1 | x | -10.2 | 8.5 | -0.6 | x | x
CC(=O)N(C(C)=O)c1c(N2CCOCC2)c2ccccc2oc1=O | 6.9 | -4.1 | 10.2 | -1.6 | 18.8 | -1.0
Cc1c(Cl)cnc(NC(=O)COC(=O)c2nn(C)c(=O)c3ccccc23)c1Cl | x | -16.1 | -4.6 | -1.3 | x | x
Cc1cc(C)n(CCc2nc3c4ccccc4n(CC#N)c(=O)n3n2)n1 | -2.5 | -0.3 | -12.6 | -0.1 | -24.2 | 29.4*
c1ccc(-c2c3ccccc3nc3[nH]c4ccccc4c23)cc1 | x | x | -5.3 | 5.0* | x | x
Cc1cccc(C)c1Nc1nnc(SCc2cn3cccc(C)c3n2)s1 | x | -4.1 | 10.9 | -0.4 | x | x
c1ccc2c(c1)[nH]c1c(N3CCCC3)ncnc12 | 4.3 | 2.0 | 21.1 | -0.2 | 23.2 | -1.3
CCn1cc([N+](=O)[O-])c(C(=O)Nc2c(C)nn(Cc3cccc(F)c3)c2C)n1 | x | -4.8 | -7.7 | -0.3 | x | x
Cc1nc(CCNC(=O)Cc2ccc(Cl)cc2)cs1 | 3.2 | -0.3 | 12.8 | -2.5 | 10.0 | 33.9*
CC(=O)Nc1ccc(/C(C)=N/NC(=O)C2CC2c2ccccc2)cc1 (stereo not drawn) | x | -1.1 | 7.6 | -0.1 | x | x
SMILES | Calb biofilm kill | Phagocytosis inh | GALR2 antag | GALR2 agonist | S1P2 antag | S1P2 ag
CCC(C)[C@H](NC(=O)NCc1cccs1)C(=O)OC (stereo partly drawn) | x | 0.5 | -8.0 | 0.1 | 13.3 | -3.1
Cc1c(C(=O)OCC(=O)c2c(N)n(CC(C)C)c(=O)n(C)c2=O)oc2ccccc12 | 6.3 | x | 11.0 | -2.9 | -7.3 | -4.6
NC(=O)CCNC(=O)c1ccc(Cl)cc1 | x | -1.3 | -8.2 | -2.0 | 25.3 | 44.0*
Cc1cc(C)n(-c2nc(NCCO)c3c4c(sc3n2)CCCC4)n1 | 2.5 | -1.5 | -13.3 | 8.1* | 21.1 | -2.9
Cc1cc(C)n(-c2nc(NCC(C)O)c3c4c(sc3n2)COC(C)(C)C4)n1 (stereo not drawn) | 4.8 | -3.2 | -2.6 | -1.1 | 1.3 | -5.8
Brc1ccc(C2=Nn3c(nnc3-c3ccncc3)SC2)cc1 | 10.8 | x | -1.7 | 0.4 | -6.3 | -6.2
CCc1cc(=O)oc2cc(OCC(=O)N(CC)CC)c(Cl)cc12 | -0.5 | 0.3 | -3.3 | -3.3 | 4.7 | -0.6
C=C1C(=O)[C@@]23[C@H](O)C[C@@H]4C(C)(C)CC[C@H](O)[C@]4(C)[C@@H]2C[C@H](O)[C@@H]1[C@H]3O | x | x | -6.0 | -2.0 | x | x
CC(=O)NS(=O)(=O)c1ccc(NC(=O)NC2CCCCC2)cc1 | x | x | -0.9 | -1.7 | 21.6 | -3.1
N#Cc1cccc(-n2nnnc2-c2ccc3c(c2)OCO3)c1 | 6.6 | -0.4 | 1.0 | -1.2 | 1.4 | -5.1
CCOC(=O)C(C)On1c(-c2ccc(Cl)cc2)nc2ccc([N+](=O)[O-])cc21 (stereo not drawn) | 6.5 | -1.3 | -10.8 | -2.6 | -3.8 | -6.8
O=C1C2C3C=CC(CO)(O3)C2C(=O)N1c1ccccc1-c1ccccc1 (stereo not drawn) | 4.3 | -0.6 | 75.6* | -0.9 | x | x
CCCOc1ccc(C(C)=O)cc1CC(C(N)=O)C(N)=O | 0.1 | x | -6.6 | -0.6 | -0.1 | -2.4
O=C(O)c1cccc2cccnc12 | 8.3 | 1.2 | 6.9 | -2.6 | 16.6 | -4.0
O=c1oc2ccccc2n1Cc1ccccc1Cl | 20.8* | x | x | x | x | x
N#C/C(=C/c1ccc(N2CCCCCC2)o1)c1ccc(Cl)cc1 | 1.4 | -0.6 | 26.6 | 0.1 | 48.8* | -5.0
C=CCSc1nc2ccccc2n1C(=O)/C=C/c1ccc(OC)c(OC)c1 | x | x | -0.5 | -0.2 | 24.6 | -7.9
CCN(CC)c1nc(C#N)cc(-c2ccc(OC)cc2)n1 | 5.2 | -0.4 | -9.0 | 0.8 | -21.7 | 19.2*
Brc1ccc(-c2nnc(-c3cccnc3)c3conc23)cc1 | -0.7 | x | -5.0 | -1.3 | -4.2 | -4.5
Cc1ccc(-c2cc(C(F)(F)F)c(C#N)c(SCCC#N)n2)o1 | 6.3 | -4.1 | -6.9 | 7.0 | -26.6 | 17.3*
CCCc1nc2ccccc2c(C(=O)OCC(=O)Nc2cccc(S(=O)(=O)N3CCOCC3)c2)c1CC | 5.0 | x | 9.3 | -1.0 | -9.8 | 19.2*
O=C(NCc1ccco1)c1cc2ccc(O)cc2oc1=O | 4.3 | 0.4 | -70.0 | 144.6* | -173.8 | 81.7*
COc1ccc2c(c1)c1nnc(SCC(=O)N3C(C)CCCC3C)nc1n2C (stereo not drawn) | 5.0 | x | -20.2 | 0.5 | -1.1 | 19.4*
CC(C)N1C(=O)S/C(=C/c2cccnc2)C1=O | x | x | 8.3 | -2.1 | 20.9 | -6.9
O=C(C(Cc1ccccc1)n1cccc1)N1CCCCCC1 (stereo not drawn) | 20.6* | 0.5 | 2.7 | -1.4 | 5.8 | -2.9
CC(=O)c1cccc(NS(=O)(=O)c2ccc(N/C=C\C(=O)c3ccc(C)cc3)cc2)c1 | x | 2.3 | 10.4 | 1.2 | 67.2* | -9.1
CC(/C=N/n1c(-c2ccc(Cl)cc2)n[nH]c1=S)=C\c1ccco1 | x | -14.5 | 7.8 | -0.1 | x | x
